Laboratory results: PubChem BioAssay (NCATS)
Records with an inconclusive call do not appear. The source made the active and inactive calls. Unless noted, the call rests on the fitted dose curve; in most records, active means well fitted curve in the direction sought with a large enough effect; inconclusive means small, poorly fitted or top-dose-only effect, or another doubt; inactive means no such curve, though single readings can be large; an effect the other way counts as inactive or inconclusive.

How the values were obtained:
[1] = Cell Viability - NIH 3T3 (AID 541); conditions: NIH 3T3 cell viability, qHTS; activity change, negative = cytotoxicity: at 92.2 µM (top of the series);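 further: cells exposed to compound for 40 hours; plate controls were DMSO alone for no effect and tamoxifen positive control for full effect; nearly all actives have a fitted effect of over 25% in size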
Summary of the method: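 qHTS format; 40 hr compound exposure, 37 °C; CellTiter-Glo luminescence (cellular ATP) read-out after 20 min at RT. Decrease in ATP = cytotoxicity; AC50 from standard Hill fit.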

[2] = Cell Viability - SH-SY5Y (AID 544); conditions: SH-SY5Y neuroblastoma cell viability; viability change, negative = cytotoxic: at 92.2 µM (top of the series);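 further: cells exposed to compound for 40 hours; 0% = DMSO alone and -100% = 100 µM tamoxifen; nearly all actives have a fitted effect of over 55% in size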
Summary of the method: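 SH-SY5Y, 1500 cells/well, 5 hr pre-incubation 37 °C; cpd 40 hr 37 °C; CellTiter-Glo 20 min RT; luminescence (ATP) read. qHTS concentration-response, Hill fit → AC50. Tamoxifen, doxorubicin as positive controls.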

[3] = Cell Viability - LYMP2-001 (AID 921);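 further: 0% = DMSO only and full inhibition = tetraoctylammonium bromide control wells; nearly all actives have a fitted effect of over 70% in size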
Summary of the method: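 Cellular ATP loss read by luciferase luminescence after 24 h compound exposure at 37 C in complete medium. LYMP2-001 lymphoblastoid cells, 2500/well; qHTS concentration-response data fitted with Hill equation for AC50.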

[4] = MultiTox-Fluor Cytotoxicity Assay - LYMP1-001 - Dead Cells (AID 946)
Summary of the method: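 Cytotoxicity as increased dead-cell protease fluorescence (bis-AAF-R110, 485/520 nm), read 60 min after MultiTox-Fluor reagent. Human lymphoblastoid line exposed 16 h; Hill-fitted AC50, with DMSO as 0% and 15 uM tetraoctylammonium bromide as 100%.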

[5] = Cell Viability - LYMP1-003 - Assay at 40 hr (AID 964); further: on the % scale 0 is the no-effect control and ±100 the full control effect; nearly all actives have a fitted effect of over 60% in size
Summary of the method: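 LYMP1-003 lymphoblastoid cells, 2500/well; 5 hr preincubation, 40 hr compound exposure, 37 C; CellTiter-Glo 30 min RT; luminescence; Hill-fit AC50. Positive control tetraoctylammonium bromide.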

[6] = Cell Viability - LYMP2-011 (AID 969);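 further: 0% = DMSO only and full inhibition = 92 µM tetraoctylammonium bromide; nearly all actives have a fitted effect of over 60% in size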
Summary of the method: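 Luminescent ATP read-out (CellTiter-Glo, 30 min RT) after 24 hr compound exposure at 37 C in human lymphoblastoid cells, 2500 cells/well. Decreasing ATP indicates cytotoxicity; AC50 from standard Hill fit.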

[7] = Cell Viability - LYMP2-015 (AID 971);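 further: 0% = DMSO only and full effect = 92 µM tetraoctylammonium bromide; nearly all actives have a fitted effect of over 55% in size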
Summary of the method: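 qHTS cytotoxicity: 2500 cells/well, 5 hr 37 C, compound 24 hr 37 C, CellTiter-Glo 30 min RT, luminescence. Loss of ATP = toxicity; AC50 via standard Hill fit.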

[8] = Cell Viability - LYMP2-019 (AID 973);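 further: 0% = DMSO alone and full effect = 92 µM tetraoctylammonium bromide; nearly all actives have a fitted effect of over 55% in size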
Summary of the method: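 qHTS, 1536-well; 2500 cells/well; 5 hr pre-incubation, 24 hr compound exposure, 37 C; CellTiter-Glo added, 30 min RT; luminescence read; AC50 via standard Hill equation.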

[9] = Cell Viability - LYMP2-023 (AID 975);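 further: cellular ATP measured by luciferase luminescence as viability proxy; plate controls were DMSO only for no effect and 92 µM tetraoctylammonium bromide control for full effect; nearly all actives have a fitted effect of over 55% in size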
Summary of the method: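 CellTiter-Glo luminescence after 30 min at room temperature; decrease in intracellular ATP reflects toxicity. Cells: human lymphoblastoid line, 2500/well, 24 hr compound exposure at 37 C. AC50 fitted to standard Hill equation from concentration-response.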

[10] = Cell Viability - LYMP2-006 (AID 978); further: on the % scale 0 is the no-effect control and ±100 the full control effect; nearly all actives have a fitted effect of over 60% in size
Summary of the method: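 Potency values are Hill-fit AC50s for decreases in intracellular ATP (CellTiter-Glo luminescence). LYMP2-006 lymphoblastoid cells, 2500 per well, were exposed to compound in complete culture medium for 24 hr at 37 C.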

[11] = Cell Viability - LYMP2-007 (AID 979);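 further: cells exposed to compound for 24 h before reading; 0% = DMSO only and the negative end = 92 µM tetraoctylammonium bromide; nearly all actives have a fitted effect of over 60% in size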
Summary of the method: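 qHTS cytotoxicity: 2500 cells/well, 5 hr 37 C settle, compound 24 hr 37 C, CellTiter-Glo 30 min RT, luminescence. Decrease in ATP = toxicity. AC50 by standard Hill equation; tetraoctylammonium bromide positive control.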

[12] = Cell Viability - LYMP2-010 (AID 981)
Summary of the method: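 qHTS cytotoxicity, 1536-well: 2500 cells/well, 5 hr settle, 24 hr compound at 37 C, CellTiter-Glo 30 min RT, luminescence read. Decrease in ATP = toxicity; AC50 via standard Hill equation. Positive control tetraoctylammonium bromide.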

[13] = Cell Viability - LYMP2-018 (AID 985);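 further: plate controls were DMSO only for no effect and tetraoctylammonium bromide at 92 µM for full effect; nearly all actives have a fitted effect of over 50% in size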
Summary of the method: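 2500 cells/well; 5 hr 37 C; cmpd 24 hr 37 C, complete medium; CellTiter-Glo 30 min RT; luminescence. Tetraoctylammonium bromide positive control. AC50 via Hill fit.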

[14] = Cell Viability - LYMP2-020 (AID 986)
Summary of the method: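 qHTS, 2500 cells/well; 5 hr then 24 hr compound exposure, 37 C; CellTiter-Glo luminescence after 30 min RT; ATP decrease taken as cytotoxicity; AC50 via Hill equation; tetraoctylammonium bromide positive control.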

[15] = Cell Viability - LYMP2-022 (AID 987)
Summary of the method: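 Luminescent ATP read-out (CellTiter-Glo, 30 min, RT) after 24 hr, 37 C compound exposure of 2500 human lymphoblastoid cells/well in complete medium. Cytotoxicity taken as concentration-dependent ATP loss; AC50 from standard Hill equation.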

[16] = Cell Viability - LYMP2-026 (AID 989); further: on the % scale 0 is the no-effect control and ±100 the full control effect; nearly all actives have a fitted effect of over 50% in size
Summary of the method: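 qHTS cytotoxicity: 2500 cells/well, 5 hr 37 C, compound 24 hr 37 C, CellTiter-Glo 30 min RT, luminescence. Tetraoctylammonium bromide positive control. AC50 via standard Hill fit.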

[17] = target: Retinoic acid receptor RXR-alpha (Homo sapiens) (UniProt P19793); assay: qHTS assay for small molecule agonists of retinoid X receptor alpha signaling (AID 588544; calls by dose curve;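 further: 0% = DMSO basal wells and 100% = reference agonist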)
Sequence of Retinoic acid receptor RXR-alpha (Homo sapiens) (P19793 whole entry, looked up): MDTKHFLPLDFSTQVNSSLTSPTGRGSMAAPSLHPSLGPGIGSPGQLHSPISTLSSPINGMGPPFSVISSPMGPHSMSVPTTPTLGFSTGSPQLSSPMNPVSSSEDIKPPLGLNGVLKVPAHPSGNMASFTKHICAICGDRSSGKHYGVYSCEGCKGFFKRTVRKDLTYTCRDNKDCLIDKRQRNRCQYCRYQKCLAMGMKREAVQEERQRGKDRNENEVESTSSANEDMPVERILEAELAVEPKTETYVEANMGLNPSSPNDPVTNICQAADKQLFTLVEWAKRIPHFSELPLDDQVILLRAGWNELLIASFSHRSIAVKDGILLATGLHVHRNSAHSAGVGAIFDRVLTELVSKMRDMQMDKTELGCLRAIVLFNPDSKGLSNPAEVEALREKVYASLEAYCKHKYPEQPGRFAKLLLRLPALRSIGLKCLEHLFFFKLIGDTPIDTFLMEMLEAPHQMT

[18] = target: Voltage-gated inwardly rectifying potassium channel KCNH2 (Homo sapiens) (UniProt Q12809); assay: qHTS Assay for Small Molecule Inhibitors of the Human hERG Channel Activity (AID 588834);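 further: lower thallium flux fluorescence means stronger hERG block; nearly all actives have a fitted effect of over 50% in size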; further: potency means the concentration at half of the fitted maximal effect
Sequence of Voltage-gated inwardly rectifying potassium channel KCNH2 (Homo sapiens) (Q12809 whole entry, looked up): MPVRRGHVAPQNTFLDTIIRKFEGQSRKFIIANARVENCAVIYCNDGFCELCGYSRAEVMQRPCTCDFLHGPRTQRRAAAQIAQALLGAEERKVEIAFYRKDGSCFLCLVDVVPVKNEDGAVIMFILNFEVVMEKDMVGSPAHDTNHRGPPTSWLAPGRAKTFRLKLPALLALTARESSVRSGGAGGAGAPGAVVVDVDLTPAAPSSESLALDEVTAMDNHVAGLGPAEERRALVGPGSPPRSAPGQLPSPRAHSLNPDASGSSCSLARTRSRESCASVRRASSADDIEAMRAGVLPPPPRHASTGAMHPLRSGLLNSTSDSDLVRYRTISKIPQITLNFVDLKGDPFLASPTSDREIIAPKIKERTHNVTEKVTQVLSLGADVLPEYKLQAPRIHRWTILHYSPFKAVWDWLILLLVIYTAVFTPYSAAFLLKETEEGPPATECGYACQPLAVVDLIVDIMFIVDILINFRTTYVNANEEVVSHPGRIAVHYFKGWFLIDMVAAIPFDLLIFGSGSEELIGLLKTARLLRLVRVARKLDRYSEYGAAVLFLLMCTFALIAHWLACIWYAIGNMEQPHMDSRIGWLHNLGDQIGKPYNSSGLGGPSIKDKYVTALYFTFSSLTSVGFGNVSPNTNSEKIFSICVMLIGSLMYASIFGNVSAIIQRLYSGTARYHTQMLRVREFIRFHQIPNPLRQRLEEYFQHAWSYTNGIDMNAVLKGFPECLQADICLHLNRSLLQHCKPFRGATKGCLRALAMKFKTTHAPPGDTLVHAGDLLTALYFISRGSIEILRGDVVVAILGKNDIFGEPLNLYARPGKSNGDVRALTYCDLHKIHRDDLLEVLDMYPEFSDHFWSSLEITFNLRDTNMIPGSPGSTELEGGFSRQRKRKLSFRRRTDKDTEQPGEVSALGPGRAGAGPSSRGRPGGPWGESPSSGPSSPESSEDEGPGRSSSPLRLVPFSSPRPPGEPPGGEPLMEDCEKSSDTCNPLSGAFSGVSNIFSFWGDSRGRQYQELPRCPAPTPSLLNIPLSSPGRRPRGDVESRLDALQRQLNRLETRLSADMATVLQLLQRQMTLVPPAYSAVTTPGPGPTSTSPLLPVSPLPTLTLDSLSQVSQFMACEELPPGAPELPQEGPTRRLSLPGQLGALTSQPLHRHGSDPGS
Summary of the method: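 hERG block measured as reduced thallium-dye (FluxOR) fluorescence after stimulation buffer addition, read over 2 min. Cells were hERG-BacMam-transduced U2OS exposed to compound ~10 min […]; concentration-response fitted with Hill equation for AC50.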

[19] = Cell Viability - LYMP2-002 (AID 977);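 further: plate controls were DMSO only for no effect and 92 µM tetraoctylammonium bromide for full effect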
Summary of the method: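 Human lymphoblastoid cells (2500/well) in complete medium were preincubated 5 hr at 37 C, then exposed to compounds for 24 hr at 37 C. Intracellular ATP was read by CellTiter-Glo luminescence; AC50 came from Hill-equation concentration-response fits.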

[20] = Cell Viability - LYMP2-014 (AID 983);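 further: plate controls were DMSO only for no effect and 92 µM tetraoctylammonium bromide for full effect; nearly all actives have a fitted effect of over 50% in size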
Summary of the method: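 2500 cells/well, 5 hr 37 C; cpd 24 hr 37 C, complete medium; CellTiter-Glo 30 min RT, luminescence; ATP loss = toxicity; AC50 via Hill eqn; tetraoctylammonium bromide positive control.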

CCCCCC[N+](=O)[O-]
inactive: Potency [1] | Potency [2] | Potency [3] | outcome [4] | Potency [5] | Potency [6] | Potency [7] | Potency [8] | Potency [9] | Potency [10] | Potency [11] | Potency [12] | Potency [13] | Potency [14] | Potency [15] | Potency [16] | outcome [17] | Potency [18]

C=C(Cl)CSC(=S)N(CC)CC
inactive: outcome [4] | Potency [5] | Potency [6] | Potency [7] | Potency [9] | Potency [11] | Potency [16] | outcome [17]
active: activity change, negative = cytotoxicity [1] -85.8% | Potency [18] 39.8 µM

[N-]=[N+]=[N-]
inactive: Potency [2] | Potency [3] | outcome [4] | Potency [5] | Potency [6] | Potency [8] | Potency [9] | Potency [19] | Potency [10] | Potency [11] | Potency [12] | Potency [20] | Potency [13] | Potency [14] | Potency [15] | Potency [16] | outcome [17] | Potency [18]

Nc1ccc(Cl)c(Cl)c1
inactive: Potency [1] | Potency [2] | outcome [4] | Potency [5] | Potency [6] | Potency [7] | Potency [9] | Potency [19] | Potency [10] | Potency [11] | Potency [20] | Potency [13] | Potency [14] | Potency [15] | outcome [17]

CC(C)CON=O
inactive: Potency [1] | Potency [2] | Potency [3] | Potency [6] | Potency [7] | Potency [8] | Potency [9] | Potency [10] | Potency [11] | Potency [20] | Potency [13] | Potency [14] | outcome [17] | Potency [18]

Cc1cc(Cl)ccc1O
inactive: Potency [1] | Potency [3] | outcome [4] | Potency [5] | Potency [6] | Potency [8] | Potency [9] | Potency [19] | Potency [10] | Potency [11] | Potency [12] | Potency [20] | Potency [13] | Potency [14] | Potency [15] | Potency [16]

CCOS(C)(=O)=O
inactive: Potency [1] | Potency [3] | outcome [4] | Potency [5] | Potency [7] | Potency [8] | Potency [9] | Potency [19] | Potency [11] | Potency [12] | Potency [20] | Potency [13] | Potency [14] | Potency [15] | outcome [17] | Potency [18]

BrC(Br)Br
inactive: Potency [1] | Potency [2] | Potency [3] | outcome [4] | Potency [5] | Potency [6] | Potency [9] | Potency [19] | Potency [10] | Potency [11] | Potency [12] | Potency [20] | Potency [13] | Potency [14] | Potency [15] | Potency [16] | outcome [17] | Potency [18]

Oc1cc(Cl)cc(Cl)c1
inactive: Potency [1] | Potency [2] | Potency [3] | outcome [4] | Potency [5] | Potency [6] | Potency [8] | Potency [9] | Potency [19] | Potency [10] | Potency [20] | Potency [13] | Potency [15] | Potency [16] | outcome [17] | Potency [18]

Nc1c(Cl)cc([N+](=O)[O-])cc1Cl
inactive: Potency [1] | Potency [2] | Potency [3] | outcome [4] | Potency [5] | Potency [6] | Potency [7] | Potency [8] | Potency [9] | Potency [19] | Potency [10] | Potency [11] | Potency [12] | Potency [13] | Potency [14] | Potency [15] | Potency [16] | outcome [17]

C=CCBr
inactive: Potency [2] | Potency [3] | outcome [4] | Potency [5] | Potency [6] | Potency [8] | Potency [19] | Potency [10] | Potency [11] | Potency [12] | Potency [20] | Potency [13] | Potency [14] | outcome [17]

O=C(O)C(Cl)(Cl)Br
inactive: Potency [3] | outcome [4] | Potency [5] | Potency [6] | Potency [7] | Potency [8] | Potency [9] | Potency [19] | Potency [10] | Potency [11] | Potency [12] | Potency [20] | Potency [14] | Potency [15] | Potency [16] | outcome [17]

C=CCCC#N
inactive: Potency [2] | Potency [3] | outcome [4] | Potency [5] | Potency [6] | Potency [7] | Potency [9] | Potency [19] | Potency [20] | Potency [13] | Potency [14] | Potency [15] | outcome [17] | Potency [18]

CCCCCOC(=O)c1ccccc1C(=O)OCCCCC
inactive: Potency [1] | Potency [2] | Potency [3] | outcome [4] | Potency [5] | Potency [6] | Potency [7] | Potency [8] | Potency [9] | Potency [19] | Potency [10] | Potency [11] | Potency [12] | Potency [20] | Potency [13] | Potency [14] | Potency [16] | outcome [17]

ClCc1ccccc1
inactive: Potency [1] | Potency [2] | Potency [3] | outcome [4] | Potency [7] | Potency [8] | Potency [19] | Potency [10] | Potency [11] | Potency [12] | Potency [13] | Potency [14] | Potency [16] | Potency [18]

OCCBr
inactive: Potency [1] | Potency [2] | Potency [3] | outcome [4] | Potency [5] | Potency [7] | Potency [9] | Potency [19] | Potency [10] | Potency [12] | Potency [20] | Potency [13] | Potency [14] | Potency [15] | Potency [16] | Potency [18]

O=[N+]([O-])c1ccccc1-c1ccccc1
inactive: Potency [3] | Potency [5] | Potency [6] | Potency [7] | Potency [9] | Potency [19] | Potency [10] | Potency [11] | Potency [12] | Potency [20] | Potency [13] | Potency [14] | Potency [15] | Potency [16]
